The panel holds about 83,000 compounds, 20% with a hit somewhere; the sample as a whole holds those more often.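 Values shown are percent growth following 48 h exposure of cells in 96-well plates to a single concentration of compound; below 10 was considered active.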 Active and inactive are the calls of the source.
Experiments:
Assay in all cases: NCI-60 one-dose screen, 48 h (100 = growth as untreated, 0 = no growth, -100 = all killed)
Details in all cases: 10 µM unless noted
NCI-H23 lung = system: NCI-H23 lung
NCI-H226 lung = system: NCI-H226 lung
NCI-H322M lung = system: NCI-H322M lung
HOP-62 NSCLC = system: HOP-62 NSCLC
HOP-92 NSCLC = system: HOP-92 NSCLC
NCI-H522 lung = system: NCI-H522 lung
A549/ATCC NSCLC = system: A549/ATCC NSCLC
786-0 renal = system: 786-0 renal
COLO 205 colon = system: COLO 205 colon
DU-145 prostate = system: DU-145 prostate
K-562 leukemia = system: K-562 leukemia
MALME-3M melanoma = system: MALME-3M melanoma
MDA-MB-231 breast = system: MDA-MB-231 breast
RXF 393 renal = system: RXF 393 renal
SF-268 CNS = system: SF-268 CNS
SF-295 CNS = system: SF-295 CNS
SF-539 CNS = system: SF-539 CNS
UACC-257 melanoma = system: UACC-257 melanoma
M14 melanoma = system: M14 melanoma

Measured: growth

NC(N)=N/N=C/c1ccccc1
inactive: NCI-H23 lung 102% | NCI-H226 lung 97.8% | NCI-H322M lung 91.2% | HOP-62 NSCLC 101% | HOP-92 NSCLC 95.8% | NCI-H522 lung 85.6% | A549/ATCC NSCLC 97.4% | 786-0 renal 103% | COLO 205 colon 99.9% | DU-145 prostate 105% | K-562 leukemia 96.1% | MALME-3M melanoma 102% | MDA-MB-231 breast 92.9% | RXF 393 renal 101% | SF-268 CNS 103% | SF-295 CNS 88.3% | SF-539 CNS 98% | UACC-257 melanoma 93.9% | M14 melanoma 103%

C/C(=N\NC(=S)N1CCCCC1)c1ccccn1
inactive: NCI-H23 lung 30.8% | HOP-62 NSCLC 21% | NCI-H522 lung 11.5% | 786-0 renal 15.5% | DU-145 prostate 28.3% | MDA-MB-231 breast 24.7%
active: NCI-H226 lung 7.07% | NCI-H322M lung 4.53% | HOP-92 NSCLC -1.04% | A549/ATCC NSCLC 9.13% | COLO 205 colon -14% | K-562 leukemia 2.29% | MALME-3M melanoma 5.96% | RXF 393 renal -17.6% | SF-268 CNS 8.38% | SF-539 CNS 5.37% | UACC-257 melanoma -2.18% | M14 melanoma -33.4%

FC(F)(F)C1=NNC(c2ccc3ccccc3c2)=NN1
inactive: NCI-H23 lung 94.2% | NCI-H226 lung 87.4% | NCI-H322M lung 103% | HOP-62 NSCLC 106% | HOP-92 NSCLC 95.6% | NCI-H522 lung 97.2% | A549/ATCC NSCLC 102% | 786-0 renal 107% | COLO 205 colon 105% | DU-145 prostate 104% | K-562 leukemia 95.2% | MALME-3M melanoma 107% | MDA-MB-231 breast 81.9% | RXF 393 renal 123% | SF-268 CNS 100% | SF-539 CNS 93.9% | UACC-257 melanoma 104% | M14 melanoma 98.3%

COc1cc(C2C=C(C)N=C3SC=NN32)cc(OC)c1OC (centres undefined)
inactive: NCI-H23 lung 100% | NCI-H226 lung 108% | NCI-H322M lung 112% | HOP-62 NSCLC 102% | HOP-92 NSCLC 91.4% | NCI-H522 lung 104% | A549/ATCC NSCLC 101% | 786-0 renal 112% | COLO 205 colon 115% | DU-145 prostate 115% | K-562 leukemia 108% | MDA-MB-231 breast 104% | RXF 393 renal 113% | SF-268 CNS 111% | SF-295 CNS 107% | SF-539 CNS 99.1% | UACC-257 melanoma 94.8% | M14 melanoma 109%

CNC(=O)c1cc(Oc2ccc(NC(=O)c3[nH]c(SC)nc3-c3ccc(F)cc3)cc2)ccn1
inactive: NCI-H23 lung 75.4% | NCI-H226 lung 81.7% | NCI-H322M lung 85.4% | HOP-62 NSCLC 95% | HOP-92 NSCLC 70.6% | NCI-H522 lung 68% | A549/ATCC NSCLC 72.2% | 786-0 renal 78.1% | DU-145 prostate 59.6% | MDA-MB-231 breast 62.9% | RXF 393 renal 70.9% | SF-268 CNS 72.5% | SF-295 CNS 46.3% | SF-539 CNS 65.5% | UACC-257 melanoma 33.1% | M14 melanoma 12.7%
active: COLO 205 colon 7.33% | K-562 leukemia 7.07% | MALME-3M melanoma -7.31%

COc1cc(NC(C)CCCN)c2ncccc2c1Oc1ccc(Cl)cc1 (centres undefined)
inactive: NCI-H23 lung 87.4% | NCI-H226 lung 75% | NCI-H322M lung 64.5% | HOP-62 NSCLC 77.7% | HOP-92 NSCLC 43.4% | NCI-H522 lung 87.9% | A549/ATCC NSCLC 87.9% | 786-0 renal 67.3% | DU-145 prostate 74.8% | K-562 leukemia 52.2% | MALME-3M melanoma 88.1% | MDA-MB-231 breast 42.4% | RXF 393 renal 79.5% | SF-268 CNS 77.5% | SF-539 CNS 81.2% | UACC-257 melanoma 88.5% | M14 melanoma 74.4%
active: COLO 205 colon 6.98%

NS(=O)(=O)c1ccc(N2N=C(c3cccs3)CC2c2ccccc2O)cc1 (centres undefined)
active: HOP-92 NSCLC -8.37% | NCI-H522 lung -23.9% | A549/ATCC NSCLC 7.33% | COLO 205 colon -73.7% | DU-145 prostate -45% | K-562 leukemia 4.59% | MDA-MB-231 breast -19.3% | SF-268 CNS 7.15% | SF-295 CNS 1.4% | SF-539 CNS -23.5% | M14 melanoma 0.852%
inactive: NCI-H23 lung 28.1% | NCI-H226 lung 19.2% | NCI-H322M lung 25.4% | HOP-62 NSCLC 24.4% | 786-0 renal 10.8% | MALME-3M melanoma 47.9% | RXF 393 renal 27.1% | UACC-257 melanoma 33.2%

CC(=O)c1cccc(Nc2ncnc3ccc(NC(=O)c4ccco4)cc23)c1
inactive: NCI-H23 lung 88.7% | NCI-H226 lung 87.6% | NCI-H322M lung 102% | HOP-62 NSCLC 113% | HOP-92 NSCLC 71.7% | NCI-H522 lung 83.3% | A549/ATCC NSCLC 90.4% | 786-0 renal 89.5% | K-562 leukemia 86.9% | MALME-3M melanoma 97.8% | MDA-MB-231 breast 88.4% | RXF 393 renal 80.6% | SF-295 CNS 91.9% | SF-539 CNS 103% | UACC-257 melanoma 94.7% | M14 melanoma 87.4%

COc1ccc(NC(=O)c2ccc(C(F)(F)F)nc2Nc2ccc(Cl)cc2C)cc1Cl
active: NCI-H23 lung 3.83% | HOP-92 NSCLC -8.93% | COLO 205 colon -14.5% | DU-145 prostate 9.29% | MDA-MB-231 breast 7.34% | SF-295 CNS 3.72%
inactive: NCI-H226 lung 26.7% | NCI-H322M lung 45.8% | HOP-62 NSCLC 32.4% | NCI-H522 lung 18.9% | A549/ATCC NSCLC 14.2% | 786-0 renal 17% | K-562 leukemia 16.4% | MALME-3M melanoma 34.8% | RXF 393 renal 42.5% | SF-268 CNS 38.2% | SF-539 CNS 50.3% | UACC-257 melanoma 22% | M14 melanoma 34.2%
